Compounds with a hit are over-represented: about 21% of the library has one in this group of screens.
Pf growth 48h = Primary qHTS for delayed death inhibitors of the malarial parasite plastid, 48 hour incubation. P. falciparum luciferase growth in erythrocytes, 48 h. Potency, µM (series often up to 28.7 µM), inactives show at the top dose activity change, negative = inhibition, hits mostly inhibitors. actives 5.9% (n = 310,000). AID 504832, 2011; further: potency means the concentration at half of the fitted maximal effect; on the % scale 0 is the no-effect control and ±100 the full control effect
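Luciferase-expressing P. falciparum in infected erythrocytes (2% hematocrit, 0.1% parasitemia final) in RPMI 1640/0.5% Albumax were exposed to compound for 48 hours at 37 C, 5% CO2; growth read as luminescence.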
CHX counter = Cycloheximide Counterscreen for Small Molecule Inhibitors of Shiga Toxin | cell reporter, cycloheximide protein synthesis inhibition counterscreen | AID 2314, 2010 | actives 12% (n = 300,000) | max response, %; in the data active means max response mostly above about 13%, no sharp cut-off; inactive means mostly below about 14%; further: read at 38.3 µM for the half of the compounds with a filed dose; 0% is about no effect
Pf growth 96h = Primary qHTS for delayed death inhibitors of the malarial parasite plastid, 96 hour incubation; AID 504834, 2011; Potency, µM (top dose mostly 28.7 µM), inactives show at the highest dose activity change, negative = inhibition, actives largely listed as inhibitors; P. falciparum luciferase reporter growth, 96 h; actives 6.9% (n = 320,000); further: potency means the concentration at half of the fitted maximal effect; on the % scale 0 is the no-effect control and ±100 the full control effect
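Erythrocytes infected with luciferase-expressing P. falciparum were dispensed at 2% hematocrit and 0.05% parasitemia (final), then incubated with compounds 96 hours at 37 C in 5% CO2. Luminescence after detection reagent addition reported growth.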
Shiga inhibitor = A qHTS for Small Molecule Inhibitors of Shiga Toxin; actives 9.2% (n = 290,000); Vero cells, Shiga toxin protein synthesis inhibition reporter; inhibition, % at 38.7 µM; in the data active means inhibition mostly above about 28%, no sharp cut-off; inactive means mostly below about 43%; further: 0% is about no effect
NS1 function inh = qHTS Assay for Inhibitors of Influenza NS1 Protein Function; Potency, µM (top dose mostly 46.1 µM), inactives show top-dose activity, positive = more growth; actives 0.4% (n = 270,000); calls by dose curve; further: potency means the concentration at half of the fitted maximal effect; actives are rising curves; nearly all actives have a fitted effect of over 50% in size
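Read-out: OD600 growth recovery of NS1-expressing budding yeast. Cells grown overnight at 30C in -URA glucose medium, washed, resuspended and diluted 1:100 in 2% galactose assay medium, pH 6.0. Same strain lacking NS1 served as positive control.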
Sm TGR inh = qHTS Assay for the Inhibitors of Schistosoma Mansoni Peroxiredoxins; Potency, µM (highest dose often 114 µM), inactives show at the top dose activity change, negative = inhibition, actives largely listed as inhibitors; Schistosoma mansoni thioredoxin glutathione reductase (TGR), Q962Y6; AID 485364, 2010; actives 3% (n = 360,000); purified TGR, DTNB reduction, TNB absorbance 405 nm; further: potency means the concentration at half of the fitted maximal effect; on the % scale 0 is the no-effect control and ±100 the full control effect; nearly all actives have a fitted effect of over 60% in size
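Kinetic colorimetric format: TGR-catalysed, NADPH-driven DTNB reduction monitored via TNB absorbance. Enzyme dispensed at 20 nM; compound exposure 15 min at room temperature before reaction start.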
The depositor's hits bear a star; i = inactive; ? = inconclusive; . = no result given; [ ] = dose if it differs, or a comment. Unless noted, the call rests on the fitted dose curve; in most records, active means well fitted curve in the direction sought with a large enough effect; inconclusive means small, poorly fitted or top-dose-only effect, or another doubt; inactive means no such curve, though single readings can be large; an effect the other way counts as inactive or inconclusive.

SMILES | Pf growth 48h | CHX counter | Pf growth 96h | Shiga inhibitor | NS1 function inh | Sm TGR inh
CCOC(=O)/C=C1/N(C)c2ccccc2C1(C)C | 75.9% | -1.4 | 38.3% | -8.3 | -8.4% | 0.0%
Cc1ccc(CSc2nnc(C)c(=O)n2N)cc1 | 49.4% | 12.1* | 102.5% | 5.1 | -3.1% | 1.5%
Cc1ccc2oc(C(=O)N3CCC(O)(c4cccc(C(F)(F)F)c4)CC3)c(C)c2c1 | 44.6% | 42.7* | -24.5% | 63.2* | -65.1% | 1.0%
Cc1sc(NC(=O)COc2ccccc2)c(C#N)c1C | 108.7% | 41.4* | 23.6% | 95.6* | . | 10.2%
O=C(Nc1cccc2ncccc12)C(c1ccccc1)c1ccccc1 | ? | -2.6 | 47.9%[1.15 µM] | -8.1 | -2.1% | 1.3%
COC(=O)C1=C(C)N(CCc2cc(OC)c(OC)c(OC)c2)C(=O)N[C@H]1c1ccc(Br)cc1 | 13.1µM* | -3.5 | 10.4µM* | -8.1 | -1.1% | -2.9%
c1ccc2c(Nc3nnc(-c4ccncc4)s3)cccc2c1 | 78.5% | 48.0* | 79.7% | 33.5* | 0.3% | 0.8%
O=C(CCCO)N/N=C/c1ccccc1[N+](=O)[O-] | 28.2% | 0.8 | 22.1% | 38.8* | 6.5% | -7.9%
CN(C)CCCN(C(=O)CCc1ccccc1)c1nc2ccc(Cl)cc2s1 | ? | -11.4 | 10.4µM* | -17.3 | 8.9% | -6.6%
Cc1cc(O)c(C(c2ccccc2)N2CCC(C)CC2)c(=O)n1Cc1ccco1 (stereo unspecified) | . | . | . | . | . | 28.2µM*
CCc1ccc(S(=O)(=O)Nc2ccc(Br)cn2)cc1 | 26.4% | -0.7 | 14.6% | -4.5 | -27.6% | 2.3%
O=C(NC(=S)Nc1ccccc1[N+](=O)[O-])c1ccco1 | 33.4% | 22.3* | ? | 62.9 | . | 50.1µM*
O=C(CCc1nnc(CCCCc2ccccc2)o1)N1CCCC(O)C1 (stereo unspecified) | 2.0% | 12.9* | 21.6% | 38.3 | -4.8% | -4.2%
CCN(CC)S(=O)(=O)c1nnc(NC(=O)c2ccc(C(C)C)cc2)s1 | . | . | . | . | . | -4.9%
COc1cccc(C2c3[nH]c4ccccc4c3CCN2Cc2cccn2-c2ncccn2)c1 (stereo unspecified) | ? | -2.9 | 5.22µM* | 20.5 | 5.0% | ?
Cc1ccc(-c2nnc(Cc3ccc([N+](=O)[O-])cc3)o2)cc1 | i | 56.4* | 1.0% | 69.1* | . | 5.8%
Cc1ccc(-n2nc(C)c(C(=O)Nc3cccc(C(=O)NC4CC4)c3)n2)c(C)c1 | ? | . | 14.7µM* | . | . | -1.7%
CCN(CC)S(=O)(=O)c1ccc(C(=O)NCC2(N3CCOCC3)CCCCC2)cc1 | ? | . | ? | . | . | -4.3%
Cc1cc(C)cc(OCC(=O)OC(C)C(=O)Nc2c(C)n(C)n(-c3ccccc3)c2=O)c1 (stereo unspecified) | 16.4% | . | 1.2% | . | . | -0.4%
COc1ccc(CCC(=O)Nc2ccc3c(c2)OCO3)cc1 | -9.2% | 11.1 | ? | 16.3 | 0.1% | -1.4%
NS(=O)(=O)c1ccc(NC(=O)c2cc(=O)c3ccccc3o2)cc1 | 2.3% | 7.4 | ? | 29.5 | -6.8% | -7.4%
CCCCCC1=CCC/C1=N\NC(=O)c1ccc2c(c1)OCO2 | ? | 18.6* | ? | 26.7 | . | -9.1%
Cc1nc(-c2ccc(F)cc2)sc1CCNC(=O)c1ccco1 | . | . | . | . | . | 5.3%
O=C(Cc1ccccc1)NNC(=O)C1CC=CCC1 (stereo unspecified) | 12.3% | -7.2 | -22.7% | -12.9 | 10.3% | 3.8%
COc1ccc(C(C[N+](=O)[O-])c2c(-c3ccccc3)cc3ccccn23)cc1 (stereo unspecified) | ? | 39.9* | 5.4%[5.75 µM] | 29.9 | 26.0% | -30.2%
SMILES | Pf growth 48h | CHX counter | Pf growth 96h | Shiga inhibitor | NS1 function inh | Sm TGR inh
CN(C)C(=O)Oc1ccc(Cl)c2cccnc12 | 2.4% | -1.6 | 28.0% | 7.8 | . | -0.9%
O=C(O)[C@H]1NCCC[C@H]1C(=O)O | . | . | . | . | 1.0% | .
CCN(C(=S)NCc1ccccc1)c1ccccc1 | ? | -3.2 | ? | 10.4 | . | -6.7%
Cc1ccc(O)c(-c2[nH]ncc2C(=O)c2ccc(Cl)cc2)c1 | ? | -1.9 | -12.6% | 3.6 | -2.7% | 63.3%
Cc1ccc(C)c(NC(=O)Cn2cnc3nc4c(cc3c2=O)CCCC4)c1 | . | . | . | . | . | -10.6%
CCc1ccc(C(=O)CSC2=C(C#N)C(c3ccco3)C(C(C)=O)=C(C)N2)cc1 (stereo unspecified) | ? | 30.1* | 36.9% | 32.1 | ? | ?
